Out of some 3,600 compounds screened, about 900 (25%) were called active. How the calls were made is not given here. The list is a sample of the results. Entries with a potency or affinity are not part of this list.
Target: Protein Tat (Human immunodeficiency virus type 1 group M subtype B (isolate HXB2)) (UniProt P04608)
Experiment: HIV-1 Tat–TAR interaction blockers – biochemical, fluorescence polarization, FAM-labeled TAR RNA, counter-screen for Vif-APOBEC3G degradation inhibitor project, dose response (AID 1117361)
Details: Tat-TAR RNA binding; series mostly up to 100 µM

Question: With `CCC(C)[C@@H](C(=O)Nc1ccc2c(c1)OCO2)N1Cc2ccccc2C1=O` (stereo partly specified) as the molecule, how does the outcome read?
Answer: The outcome was “inactive”.

Question: How did the outcome turn out when `Cc1ccc(S(=O)(=O)CCC(=O)Nc2ccc3c(c2)OCO3)cc1` was run?
Answer: The outcome was “inactive”.

Question: Which outcome does the source give for `CCc1ccc(NC(=O)COC(=O)CCc2nc3cc(S(=O)(=O)N(CC)CC)ccc3n2C)cc1` here?
Answer: Its outcome is “inactive”.

Question: `Cc1ccc(S(=O)(=O)NCCC(=O)N2CCN(C/C=C/c3ccccc3)CC2)cc1` was tested. Which outcome did it give?
Answer: The outcome was “inactive”.

Question: How did the outcome turn out when `O=C(CSc1nc2ccccc2c(=O)n1NC(=O)c1ccccc1)c1ccccc1` was run?
Answer: Its outcome is “inactive”.

Question: With `CCCc1cc(=O)[nH]c(SCC(=O)c2c(C)[nH]c3ccccc23)n1` as the molecule, how does the outcome read?
Answer: The outcome was “inactive”.

Question: For `COc1ccc(CC(NC(C)=O)C(=O)NC2CCN(S(=O)(=O)c3cccc4ccccc34)CC2)cc1OC` (stereo unspecified), which outcome is on record?
Answer: The outcome was “inactive”.

Question: Which outcome does the source give for `COc1c(F)c(F)c(C(=O)Nc2ccc3oc(-c4ccncc4)nc3c2)c(F)c1F` here?
Answer: The outcome was “inactive”.

Question: How did the outcome turn out when `CCOC(=O)C1=C(C)NC2=C(C(=O)CC(C)(C)C2)C1c1ccsc1` (stereo unspecified) was run?
Answer: The outcome was “inactive”.

Question: For `CCN(CC)c1ccc(C2NC(=O)NC(C)=C2C(=O)Nc2ccccc2)cc1` (stereo unspecified), which outcome is on record?
Answer: Its outcome is “inactive”.

Question: How did the outcome turn out when `CCOC(=O)c1c(O)c2ccccc2n(-c2ccccc2)c1=O` was run?
Answer: Its outcome is “inactive”.

Question: For `CCn1c(=O)c(C(=O)NCc2ccccn2)c(O)c2ccccc21`, which outcome is on record?
Answer: Its outcome is “inactive”.

Question: `O=C(CSc1nccn1Cc1ccccc1)Nc1nccs1` was tested. Which outcome did it give?
Answer: The outcome was “inactive”.

Question: How did the outcome turn out when `CC(C)(C)OC(=O)NC(CCNC=C1C(=O)OC(C)(C)OC1=O)C(=O)O` (stereo unspecified) was run?
Answer: The outcome was “inactive”.

Question: `O=C(Cc1ccc2c(c1)OCCO2)N1CCN(S(=O)(=O)c2cccs2)CC1` was tested. Which outcome did it give?
Answer: Its outcome is “inactive”.

Question: `CC(=O)Nc1nnc(C)s1` was tested. Which outcome did it give?
Answer: Its outcome is “inactive”.

Question: Which outcome does the source give for `COc1ccc(CNc2nc3ccccc3n2C)c(O)c1` here?
Answer: Its outcome is “inactive”.

Question: For `COc1ccc(-c2nnc(-c3ccc(N)cc3)o2)cc1`, which outcome is on record?
Answer: Its outcome is “inactive”.

Question: With `O=C(NCCc1ccncc1)Nc1ccccc1Cl` as the molecule, how does the outcome read?
Answer: The outcome was “inactive”.

Question: For `O=C(CCCNS(=O)(=O)c1cccc2nsnc12)NCc1ccccc1`, which outcome is on record?
Answer: Its outcome is “inactive”.

Question: `O=C(NCc1ccco1)c1cc(-c2cccc(Cl)c2)on1` was tested. Which outcome did it give?
Answer: The outcome was “inactive”.

Question: `Cc1onc(-c2ccccc2)c1C(=O)NCc1cccs1` was tested. Which outcome did it give?
Answer: Its outcome is “inactive”.

Question: How did the outcome turn out when `Cc1cc2oc(=O)cc(C)c2c(=O)o1` was run?
Answer: The outcome was “inactive”.

Question: For `CS(=O)(=O)N1CCc2cc(C(=O)OCC(=O)c3ccccc3)ccc21`, which outcome is on record?
Answer: Its outcome is “inactive”.

Question: For `CCOC(=O)c1c(NC(=O)Cn2cc([N+](=O)[O-])cn2)sc2c1CCC2`, which outcome is on record?
Answer: Its outcome is “inactive”.

Question: Which outcome does the source give for `CCOC(=O)c1c(NC(C)=O)sc2c1CCCNC2=O` here?
Answer: The outcome was “inactive”.

Question: Which outcome does the source give for `COc1ccc(C)cc1NC(=O)C1CC(=O)OC12CCCCC2` (stereo unspecified) here?
Answer: The outcome was “inactive”.

Question: With `Cc1cccc(S(=O)(=O)c2c(N)n(/N=C/c3ccco3)c3nc4ccccc4nc23)c1` as the molecule, how does the outcome read?
Answer: The outcome was “inactive”.

Question: How did the outcome turn out when `Nc1c(S(=O)(=O)c2ccccc2)c2nc3ccccc3nc2n1/N=C/c1ccco1` was run?
Answer: The outcome was “inactive”.

Question: For `CC(=O)N1c2c(cc(Br)cc2S(=O)(=O)N2CCOCC2)CC1C` (stereo unspecified), which outcome is on record?
Answer: Its outcome is “inactive”.

Question: With `CCC(C)(C)n1nnnc1C(c1cc2cc(C)ccc2[nH]c1=O)N1CCCc2ccccc21` (stereo unspecified) as the molecule, how does the outcome read?
Answer: The outcome was “inactive”.

Question: How did the outcome turn out when `COc1ccc2cc(C(c3nnnn3C3CCCC3)N3CCc4ccccc4C3)c(=O)[nH]c2c1` (stereo unspecified) was run?
Answer: The outcome was “inactive”.

Question: Which outcome does the source give for `COC(=O)c1ccc(S(=O)(=O)N2CCN(CCO)CC2)n1C` here?
Answer: Its outcome is “inactive”.

Question: How did the outcome turn out when `O=C1c2c(O)ccc(O)c2C(=O)c2c(NCCNCCO)ccc(NCCNCCO)c21` was run?
Answer: Its outcome is “inactive”.

Question: Which outcome does the source give for `COC(=O)COc1ccc2c(c1C)O/C(=C\c1ccco1)C2=O` here?
Answer: Its outcome is “inactive”.

Question: `O=C(O)COc1ccc(NC(=O)c2ccco2)cc1` was tested. Which outcome did it give?
Answer: The outcome was “inactive”.

Question: For `COc1ccc(NC(=O)c2ccc(-n3cccn3)nc2)cc1`, which outcome is on record?
Answer: Its outcome is “inactive”.

Question: How did the outcome turn out when `COc1ccccc1C1CC(=O)Nc2c1c(=O)n(C)c(=O)n2C` (stereo unspecified) was run?
Answer: The outcome was “inactive”.

Question: How did the outcome turn out when `O=C(Nc1nnc(C2CC2)s1)c1ccc(S(=O)(=O)c2ccccc2)cc1` was run?
Answer: Its outcome is “inactive”.

Question: `CC(=O)Nc1nnc(-c2c(-c3c(Cl)cccc3Cl)noc2C)o1` was tested. Which outcome did it give?
Answer: Its outcome is “inactive”.

Question: Which outcome does the source give for `CC12CCC(C(=O)NCCN3CCCCC3)(CC1=O)C2(C)C` (stereo unspecified) here?
Answer: Its outcome is “inactive”.

Question: `CC(C)C(C)NC(=O)COc1ccc(S(=O)(=O)N2CCOCC2)cc1Cl` (stereo unspecified) was tested. Which outcome did it give?
Answer: The outcome was “inactive”.

Question: For `Clc1cccc(Cl)c1Cn1nnc(-c2cccs2)n1`, which outcome is on record?
Answer: The outcome was “inactive”.

Question: How did the outcome turn out when `COc1ccc(N(C(=O)COc2ccccc2OC)S(=O)(=O)c2ccc(C)cc2)cc1` was run?
Answer: The outcome was “inactive”.

Question: How did the outcome turn out when `NC(=O)c1ccc(-n2nnnc2SCC(=O)Nc2ccccc2-c2ccccc2)cc1` was run?
Answer: Its outcome is “inactive”.

Question: Which outcome does the source give for `O=C(CSc1nnnn1-c1ccccc1)Nc1nsc(-c2ccccc2)n1` here?
Answer: The outcome was “inactive”.

Question: With `Cc1cc2cc(C=O)c(Cl)nc2cc1C` as the molecule, how does the outcome read?
Answer: The outcome was “inactive”.

Question: How did the outcome turn out when `Cc1ccccc1OCC(=O)NCC1CCCO1` (stereo unspecified) was run?
Answer: The outcome was “inactive”.

Question: Which outcome does the source give for `CCOc1cccc(SCc2noc(C(=O)NCC3CCCO3)c2C(=O)O)c1` (stereo unspecified) here?
Answer: Its outcome is “inactive”.

Question: `Cc1cc2ncn(C(=O)N3CCOCC3)c2cc1C` was tested. Which outcome did it give?
Answer: The outcome was “inactive”.

Question: `O=C(CN1C(=O)NC2(CCCC2)C1=O)Nc1nc(-c2ccc(F)cc2)cs1` was tested. Which outcome did it give?
Answer: Its outcome is “inactive”.

Question: For `COc1ccc(CN2C(=O)c3ccccc3C2C(=O)NCc2cccnc2)c(OC)c1` (stereo unspecified), which outcome is on record?
Answer: Its outcome is “inactive”.

Question: Which outcome does the source give for `CCOc1ccc(N2C(=O)c3ccccc3C2O)cc1` (stereo unspecified) here?
Answer: Its outcome is “inactive”.

Question: With `C/C(=N\NC(=O)c1ccc(NS(=O)(=O)c2cccs2)cc1)c1ccccc1` as the molecule, how does the outcome read?
Answer: Its outcome is “inactive”.

Question: For `Cc1ccc(CN2C(=O)CCC2C(=O)N2CCN(c3ccc(F)cc3)CC2)cc1` (stereo unspecified), which outcome is on record?
Answer: Its outcome is “inactive”.

Question: `CC(=O)n1c(Cl)c(NC(=O)CCl)c2ccccc21` was tested. Which outcome did it give?
Answer: Its outcome is “inactive”.

Question: With `CC(NC(=O)C(NS(=O)(=O)c1cccs1)C(C)C)c1ccc(S(N)(=O)=O)cc1` (stereo unspecified) as the molecule, how does the outcome read?
Answer: The outcome was “inactive”.

Question: With `Cc1cc(C)cc(NCCC#N)c1` as the molecule, how does the outcome read?
Answer: The outcome was “inactive”.

Question: Which outcome does the source give for `CCOC(=O)CC1Sc2ccccc2NC1=O` (stereo unspecified) here?
Answer: Its outcome is “inactive”.

Question: How did the outcome turn out when `Cc1cc(C)n(Cc2ccc(NC(=O)c3nn(C)cc3[N+](=O)[O-])cc2)n1` was run?
Answer: Its outcome is “inactive”.

Question: Which outcome does the source give for `Cc1ccc2[nH]c(=O)c(CN(Cc3cccnc3)C(=O)c3ccncc3)cc2c1` here?
Answer: The outcome was “inactive”.

Question: How did the outcome turn out when `COC(=O)Nc1sc2nc(C)cc(C)c2c1-n1cccc1` was run?
Answer: Its outcome is “inactive”.

Question: Which outcome does the source give for `O=C(COc1ccc([N+](=O)[O-])cc1)NC(C(=O)O)C(O)c1cccc([N+](=O)[O-])c1` (stereo unspecified) here?
Answer: The outcome was “inactive”.

Question: With `CCn1c(COc2ccc(=O)n(-c3ccccc3)n2)nnc1SCc1ccc(C)cc1` as the molecule, how does the outcome read?
Answer: The outcome was “inactive”.

Question: How did the outcome turn out when `CCc1ccc(NC(=O)C(C)Oc2nnc(-c3cccs3)c(-c3cccs3)n2)cc1` (stereo unspecified) was run?
Answer: Its outcome is “inactive”.

Question: With `Cc1ccccc1SCc1noc(C(=O)NC(C)C)c1C(=O)O` as the molecule, how does the outcome read?
Answer: Its outcome is “inactive”.

Question: `CN(Cc1cccs1)C(=O)Cn1cnc2ccccc2c1=O` was tested. Which outcome did it give?
Answer: Its outcome is “inactive”.

Question: Which outcome does the source give for `COc1ccc([N+](=O)[O-])cc1CSc1nnc(NC(C)=O)s1` here?
Answer: Its outcome is “inactive”.

Question: For `COCCSc1nnc(NC(=O)Cc2ccccc2OC)s1`, which outcome is on record?
Answer: The outcome was “inactive”.

Question: Which outcome does the source give for `Oc1ccc(/C=C/c2cnccn2)cc1` here?
Answer: Its outcome is “inactive”.

Question: With `Cc1ccc(C)c(S(=O)(=O)Nc2ccc3scnc3c2)c1` as the molecule, how does the outcome read?
Answer: Its outcome is “inactive”.
